# A selection: hits, their analogues and other compounds. The true share with any hit is near 2.2%.
# Giardia kill = kills Giardia lamblia; Giardia lamblia trophozoite viability; activity change, % at 7.66 µM, hits read low; hit rate 0.15% among 340,000; AID 540267; in the data active = activity change below about -80%; inconclusive = between about -30% and that limit;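 also: parasites exposed to compound for two days anaerobically before the ATP read; % is scaled to controls: 0 for no effect and ±100 for the full control effect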
#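 Anaerobic 48 hrs incubation at 37 deg C of 100 trophozoites/well with test compounds; ATPLite 1-Step luminescence, 15-30 min RT, reports cellular ATP as viability.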
# BRCA1 expr act = activators of BRCA1 expression. MCF7-BRCA1-FFLuc reporter, luminescence, 48 h; response scale: scaled: vehicle 0%, 10 µM genistein 100%. Potency, µM (top dose mostly 46.1 µM), without a hit: top-dose activation, usual class: activators. hit rate 1.1% among 380,000; also: potency is read from the fitted curve at half-maximal effect; nearly all actives have a fitted effect of over 80% in size
#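 Activators of BRCA1 expression were detected as increased firefly luciferase luminescence in engineered MCF7 cells after 48 h compound incubation. Signals were scaled to genistein 10 microM as full activation.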
# TrxR1 substrate = substrates of rat thioredoxin reductase 1. AID 588456. Potency, µM (doses to about 114 µM), for inactives: top-dose activity change, negative = substrate turnover. purified TrxR1 substrate turnover, NADPH consumption readout. hit rate 0.01% among 390,000. O89049; also: potency is read from the fitted curve at half-maximal effect; % is scaled to controls: 0 for no effect and ±100 for the full control effect; nearly all actives have a fitted effect of over 50% in size
#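 Rat TrxR1, dispensed at 90 nM, was prereduced with 400 uM NADPH (final) for 5 min at ~22 deg C, then incubated with compound 15 min before 400 uM selenite. A first-read NADPH fluorescence drop versus no-compound background flagged substrates.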
# TrxR1 inh = blocks rat thioredoxin reductase 1; O89049; recombinant rTrxR1, NADPH fluorescence consumption, selenite substrate; Potency, µM (doses to about 114 µM), inactives show at the top dose activity change, negative = inhibition, usual class: inhibitors; hit rate 1% among 390,000; AID 588453; also: potency is read from the fitted curve at half-maximal effect; % is scaled to controls: 0 for no effect and ±100 for the full control effect; nearly all actives have a fitted effect of over 65% in size
#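 Rat TrxR1 (90 nM in the dispensed reagent) was pre-reduced with 400 uM NADPH for 5 min at room temperature, then incubated with compound for 15 min. After 400 uM selenite was added, NADPH fluorescence (Ex 340/Em 450 nm) was followed for 8 min.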
# IL2 activator = IL-2 activation; IL-2 activation reporter assay, cell-based qHTS; stimulated with anti-CD3/CD4/CD28 beads; in transgenic mouse T cells; activation, % (series mostly up to about 46 µM); AID 652025; hit rate 0.065% among 360,000; in the data active = activation above about 50%; inconclusive = mostly about 30% to 49%; also: 0% is about no effect
#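 Using fluorescent plate cytometry, EGFP and DsRed are detected in transgenic mouse T cells stimulated 18 h at 37 degrees C with antibody-coated beads after 60 min compound pretreatment.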
# mIDH1 inhibitor = blocks human mutant IDH1 R132H enzyme. IDH1-R132H enzyme, NADPH consumption, diaphorase/resazurin fluorescence. Potency, µM (series often up to 76.6 µM), without a hit: top-dose activity change, negative = inhibition, most hits filed as inhibitors. hit rate 0.093% among 390,000. AID 602179; also: potency is read from the fitted curve at half-maximal effect; % is scaled to controls: 0 for no effect and ±100 for the full control effect; nearly all actives have a fitted effect of over 65% in size
# Target sequence (O75874 whole entry R132H, stated change not applied): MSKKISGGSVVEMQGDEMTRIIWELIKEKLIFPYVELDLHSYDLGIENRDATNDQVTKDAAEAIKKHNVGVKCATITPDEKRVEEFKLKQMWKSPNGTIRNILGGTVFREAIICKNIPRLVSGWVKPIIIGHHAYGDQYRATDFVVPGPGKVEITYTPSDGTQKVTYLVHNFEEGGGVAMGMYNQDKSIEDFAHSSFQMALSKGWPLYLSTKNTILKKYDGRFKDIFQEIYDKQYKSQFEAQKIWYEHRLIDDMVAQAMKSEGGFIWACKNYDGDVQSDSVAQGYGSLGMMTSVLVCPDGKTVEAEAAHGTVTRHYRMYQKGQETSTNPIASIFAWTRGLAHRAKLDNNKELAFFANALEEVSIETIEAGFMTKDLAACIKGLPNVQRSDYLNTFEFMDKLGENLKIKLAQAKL
#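 IDH1-R132H (0.5 ug/mL) preincubated 30 min with compound, then NADPH (0.016 mM) and alpha-KG (2 mM) added; 80 min at RT, pH 7.5. Remaining NADPH coupled via diaphorase/resazurin to fluorescence (540/590 nm); concentration-response curves normalized to no-enzyme control.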
# * = called active by the depositor; ? = inconclusive; nt = no result shown; ! = a repeat was not active; [ ] = dose if it differs, or a comment. Unless noted, calls follow the shape of the dose curve; as a rule, active = well fitted curve in the direction sought with a large enough effect; inconclusive = small, poorly fitted or top-dose-only effect, or another doubt; inactive = no such curve, though single readings can be large; an effect the other way counts as inactive or inconclusive.
SMILES,Giardia kill,BRCA1 expr act,TrxR1 substrate,TrxR1 inh,IL2 activator,mIDH1 inhibitor
CC(C)CCNC(=O)c1ccc2c(c1)N(Cc1ccccc1F)C(=O)c1ccccc1S2=O (stereo not given),nt,0%,0%,26%,nt,-6%
CCOC(=O)COc1ccc(CC)cc1C(=O)c1ccn2nc(-c3ccc(Cl)cc3)cc2n1,nt,-13%,13%,27%,nt,-12%
COCCCN1C(=O)c2[nH]nc(-c3cc(C)cc(C)c3O)c2C1c1ccc(O)c(OC)c1 (stereo not given),8,-44%,-3%,11%,-3,3%
NC(=O)Cn1c(=O)n(-c2ccc(F)c(Cl)c2)c(=O)c2sc3ccccc3c21,nt,-10%,27%,16%,nt,0%
Cc1csc(SCC(=O)Nc2sccc2C(N)=O)n1,11,6.3µM*,8%[57.1 µM],10%[57.1 µM],0,10%
Cc1cc(=O)[nH]c(N/N=C2/CCCC/C2=C\c2ccccc2)n1,18,-26%,-2%,40µM*,4,1%
Cc1cc(Cl)n2c(nc3ccccc32)c1C#N,0,-78%,14%[57.1 µM],7.1µM*,-1,-17%
Cc1cc(N/N=C/c2ccc(O)cc2O)nc(-c2ccccc2O)n1,?,-82%,0%,0%,1,40µM*
Cc1ccc(O)c(NC2=C(Cl)C(=O)N(Cc3ccccc3)C2=O)c1,20,-43%,-4%,10µM*,-2,0%
Cc1ccc(-n2cc(C(=O)Oc3ccc(F)cc3)c3ccccc3c2=O)cc1,nt,nt,1%[57.1 µM],-19%[57.1 µM],nt,-2%
Cc1cccc(OCC(=O)Nc2c(C(=O)N3CCN(c4ccccc4)CC3)oc3ccccc23)c1,nt,nt,-3%,6%,nt,4%
O=C(/C=C/c1cccc2ccccc12)N1CCOCC1,-14,10µM*,7%[57.1 µM],1%[11.4 µM],1,-9%
Cc1ccc(/C=C/C(=O)N2CCC(c3nc4ccccc4o3)CC2)cc1,nt,nt,-10%,0%,nt,18%
C=CCNC(=O)CCc1nnc(C2(c3ccc(Cl)cc3)CCC2)o1,-4,13µM*,1%,26%,0,10%
c1ccc(-c2onc(-c3ccco3)c2-c2ccc3[nH]ccc3c2)cc1,7,-23%,12%[57.1 µM],28µM*!,0,17%
COC(=O)N/N=C(C)/C=C/c1ccccc1,26,3.5µM*,-15%,-17%,-6,5%
COC(=O)COc1ccc(Oc2nc(NC(C)(C)C)nc(N(C)C)n2)nn1,nt,nt,-6%,-15%,nt,20%
CC(C)CCn1c(=O)c2ccccc2n2c(CCl)nnc12,2,-10%,13%[57.1 µM],22µM*,0,12%
Cc1cccc(CSc2cn(CC(=O)N3CCCCC3)c3ccccc23)c1,nt,nt,-14%,4%,nt,-12%
C[C@@H](NCCCc1cccc(C(F)(F)F)c1)c1cccc2ccccc12,nt,-68%,-3%,15%,nt,nt
Cc1ccc(C)c(NC(=O)Cn2c(=O)n(CCC(C)C)c(=O)c3cccnc32)c1,nt,-1%,3%,3%,nt,3%
CCOCCc1nn2c(=O)cc(COC(=O)c3ccccc3NC(=O)C3CCCCC3)nc2s1,nt,nt,10%[57.1 µM],16%[57.1 µM],nt,-11%
CN(C)/C=C/C(=O)c1cnc(-c2cccc(Cl)c2)s1,-1,?,-1%,-3%,0,0%
Cc1sc2nc(CN3CCCCC3)nc(Cl)c2c1C,3,-1%,2%,32µM*,1,0%
CC1CCN(Cc2nc(Cl)c3c4c(sc3n2)CCC4)CC1,-5,-3%,1%,32µM*,-3,-3%
SMILES,Giardia kill,BRCA1 expr act,TrxR1 substrate,TrxR1 inh,IL2 activator,mIDH1 inhibitor
Cc1cccc(CCNC(=O)c2sc3nc4n(c(=O)c3c2C)CCCC4)c1,nt,nt,16%,10%,nt,-18%
O=C1NC(=S)S/C1=C\c1ccc(SCc2ccccc2)o1,-12,-37%,0%,25µM*,0,-4%
CC(C)CCNC(=O)C(=O)Nc1c2c(nn1-c1ccccc1)CS(=O)(=O)C2,nt,nt,5%[57.1 µM],22%[57.1 µM],nt,-11%
O=[N+]([O-])c1cc(Br)cc(C=Nc2ccc3c(c2)OCO3)c1O,-20,-20%,-14%,45µM*,0,0%
CNC(=S)N/N=C/c1c(C)c(C(=O)c2ccc(F)cc2)n2ccccc12,21,-42%,5%[57.1 µM],5%[57.1 µM],83*,8%
Nc1ccc2nc(-c3ccc(N)c(Cl)c3)[nH]c2c1,-27,4.5µM*,251%,?,0,5%
Cc1ccc(NC(=O)c2nc(S(=O)(=O)Cc3ccccc3F)ncc2Cl)cc1,nt,-23%,9%,2.8µM*,nt,nt
O=C(COc1ccccc1Br)NCc1ccccn1,-3,11µM*,-7%[57.1 µM],11%,-2,2%
O=C(O)c1ccccc1SC1CC(=O)N(C2CCCCC2)C1=O (stereo not given),25,1%,3%,79µM*,-2,-6%
CC(C)CCNC(=O)C(=O)Nc1ccccc1,2,8.9µM*,-1%,3%,0,0%
CS(=O)(=O)n1nc(-c2ccc(Cl)cc2)nc1N,-3,20%,9%[11.4 µM],13%[11.4 µM],0,3%
C#CCNC(=O)/C=C/c1ccc(OC)cc1,18,13µM*,-2%,1%,0,10%
CC(NC(=O)/C(C#N)=C/c1ccc([N+](=O)[O-])o1)c1ccccc1 (stereo not given),-28,-106%,-8%,7.9µM*,4,-25%
COc1cccc(N=Nc2c(N)[nH][nH]c2=O)c1,-1,?,-22%,-27%,0,2%
CC(=O)c1sc2nc(-c3ccco3)ccc2c1N,-1,-4%,-1%,10µM*,0,7%
Cc1ccc2c(NC(=O)c3ccc(Br)o3)cccc2n1,-5,4%,-12%,?,-1,-8%
Cc1cccc(C(=O)N(Cc2ccccc2F)C2CCS(=O)(=O)C2)c1 (stereo not given),nt,nt,-9%,2%,nt,-3%
O=C(Nc1c(Cl)cccc1Cl)c1cccc2c1C(=O)N(C1CCCCC1)C2,nt,10%,-4%,12%,nt,5%
Cc1ccc(OCc2cc(C(=O)N(CCO)Cc3cccs3)no2)cc1C,23,11µM*,7%[57.1 µM],10%[57.1 µM],-1,9%
CC(C)c1ccc(NC(=O)CN2C(=O)COc3ccc(S(=O)(=O)N4CCCCC4)cc32)cc1,nt,nt,-12%,6%,nt,-24%
COc1ccc2c(Cl)c(C(N)=O)sc2c1,10,10µM*,3%,4%,-2,7%
O=C1C[C@H]2C=CCc3cccc(c32)CN1Cc1ccc(Cl)cc1,nt,nt,-3%,15%,nt,nt
O=C(NC(=S)Nc1cccnc1)c1cccc(Br)c1,-25,29%,-10%,56µM*,-1,8%

# Screening results deposited in PubChem by National Center for Advancing Translational Sciences (NCATS).
